Data taken from PubChem BioAssay (NCI).
This is part of a sample that, as a whole, favours compounds with a hit. Of some 83,000 tested, about 20% had one in any assay.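 For each line, cells grew in 96-well plates with the test compound present at a single concentration for 48 hours.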 Unmarked numbers belong to inactive results. Activity calls are given as the source filed them. The calls were made as follows: active = growth percent below 10; inactive = the rest.

Columns and labels:
Assay in all cases: NCI-60 one-dose screen, 48 h (100 = growth as untreated, 0 = no growth, -100 = all killed)
Conditions in all cases: 10 µM unless noted
NCI-H23 lung = test system: NCI-H23 lung
NCI-H226 lung = test system: NCI-H226 lung
NCI-H322M lung = test system: NCI-H322M lung
HOP-62 NSCLC = test system: HOP-62 NSCLC
NCI-H460 lung = test system: NCI-H460 lung
HOP-92 NSCLC = test system: HOP-92 NSCLC
NCI-H522 lung = test system: NCI-H522 lung
A549/ATCC NSCLC = test system: A549/ATCC NSCLC
786-0 renal = test system: 786-0 renal
COLO 205 colon = test system: COLO 205 colon

SMILES	growth (NCI-H23 lung)	growth (NCI-H226 lung)	growth (NCI-H322M lung)	growth (HOP-62 NSCLC)	growth (NCI-H460 lung)	growth (HOP-92 NSCLC)	growth (NCI-H522 lung)	growth (A549/ATCC NSCLC)	growth (786-0 renal)	growth (COLO 205 colon)
COc1ccc(Nc2nnc(-c3ccc(OC)c(OC)c3)o2)cc1	74.1%	85.3%	87.4%	84.9%	100%	66.4%	62.8%	83.9%	91.9%	99.5%
COc1ccc(-c2ccc(=O)oc2-c2cc(OC)c(OC)c(OC)c2)cc1O	25.9%	42.7%	43.5%	-29% (active)	-18% (active)	89%	-11.7% (active)	15.9%	-6.12% (active)	12.5%
COc1ccc(-c2nc3cc(C(=O)NCc4ccccc4)ccc3n2C2CCCCC2)cc1	99.6%	102%	81%	90.1%	72.2%	92.8%	76.8%	74%	70.8%	64.7%
CCCCn1c(=O)[nH]c(N)c([C@@H]2c3c([nH]c(=O)n(CCCC)c3=O)Oc3ccc4ccccc4c32)c1=O	13%	92%	74.9%	73.6%	15.4%	83.3%	59%	94.6%	77.8%	59.3%
O=C1NC(=C(Cl)Cl)/C(=N\S(=O)(=O)NCc2ccccc2)N1	104%	99.2%	99.3%	102%	110%	107%	81.4%	94.1%	100%	121%
O=C1/C(=C/c2cccc(F)c2)CN(C(=O)C(Cl)Cl)C/C1=C\c1cccc(F)c1	-75.3% (active)	0.29% (active)	-44.1% (active)	-25.8% (active)	-63% (active)	-58% (active)	-80.3% (active)	-28.7% (active)	-77% (active)	-60% (active)
COc1ccc(C(C)=O)cc1S(=O)(=O)Nc1c(N)nc(SC)[nH]c1=O	91.3%	104%	96.9%	110%	103%	115%	98.6%	99.7%	102%	101%
COC(=O)c1c(C)nc(C)c2c1C(=O)C(Br)=C(NCc1ccccc1)C2=O	5.25% (active)	71%	31.4%	87.1%	11.7%	86.9%	22%	18.2%	51.6%	-11.8% (active)
CCO/C=N/C1=C(C#N)C(c2ccc(Cl)cc2)c2sc3c(F)cccc3c2O1 (stereo not given)	76.2%	88.6%	92.3%	58.4%	25.6%	77.1%	-6.96% (active)	53.4%	71.5%	95.7%
CN1CCc2nc3sc(C(N)=O)c(N)c3c(-c3cccs3)c2C1	36.2%	16.3%	40.7%	23.3%	30.4%	-7.38% (active)	38.9%	24.1%	9.22% (active)	7.02% (active)
O=C1/C(=C/c2cn(-c3ccccc3)nc2-c2ccccc2)SC(=S)N1C1CCCCC1	96.1%	92%	105%	101%	103%	46.9%	91.5%	103%	106%	117%
CCNCCNc1cc(C2CCCCC2)c(C#N)c2nc3ccccc3n12	44.7%	15.3%	-3.13% (active)	16.1%	-23.4% (active)	-24.5% (active)	-9.52% (active)	3.05% (active)	4.62% (active)	-52.8% (active)
CN(/C(N)=N/N=C/c1c2ccccc2cc2ccccc12)C1CCCCC1	16.1%	64.3%	73.6%	75.8%	43.6%	-5.84% (active)	40.9%	43.4%	49.5%	-55.5% (active)
O=C(CN1C(=O)S/C(=C\C(Cl)=C\c2ccccc2)C1=O)NCCc1ccc(O)cc1	40.2%	60.1%	75.2%	43%	45.7%	15.6%	-6.49% (active)	48.8%	-17.9% (active)	13.7%
CCOC(=O)Cc1cnc(N/N=C(\C)c2cc3ccccc3o2)s1	86.5%	80.5%	93.6%	68%	94.4%	86.9%	42%	91.5%	97.3%	108%
CC(=O)Oc1ccc(C)cc1C	103%	107%	108%	105%	115%	105%	101%	100%	100%	125%
O=S(=O)(NCCNc1nccc(-c2c(-c3ccc(F)c(O)c3)nc3sccn23)n1)c1ccc(O)cc1	54.6%	37.4%	70.8%	78.7%	40%	47.7%	25.4%	35.3%	49.6%	34.7%
O=C1c2c(c3c4ccccc4[nH]c3c3ccc4ccccc4c23)C(=O)N1CCN1CCNCC1	72.4%	76%	89.2%	61.3%	-69.2% (active)	78.3%	66.2%	-21% (active)	79.7%	79.1%
N=C(N)c1ccc(-c2ccc(-c3ccccc3)o2)cc1	3.73% (active)	-26.4% (active)	-37.8% (active)	-50.7% (active)	-73.1% (active)	-59.5% (active)	-82.6% (active)	-30.1% (active)	-86% (active)	-87.7% (active)
